Measured values from PubChem BioAssay AID652014 (National Center for Advancing Translational Sciences (NCATS), 2013).
Several values for one entry are separate records, joined by “and”; a condition that tells them apart may be missing. Identical values can stand only once. Activity calls are given as the source filed them.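 The calls were made as follows: active = relative GCLC transcription at 1 µM of at least 250%; inconclusive = relative GCLC transcription at 1 µM between 200% and 250%; inactive = relative GCLC transcription at 1 µM under 200%.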

Assay: qHTS of Nrf2 Activators: Hit Validation in GCLC Induction Assay
Details: Hepa1c1c7 cells, GCLC mRNA qPCR, 24 h; at 1 µM; stronger effect = higher value
Text: Many diseases have some form of oxidative stress injury and ties to inflammation, causing a host of problems for the patient. The antioxidant response element (ARE) plays an important role in alleviating the harmful effects of oxidative stress. The antioxidant response element (ARE) is a transcriptional regulatory element involved in the activation of genes coding for a number of antioxidant proteins and detoxifying enzymes. These enzymes work in concert to protect tissues from oxidative insults and chemical toxicities in human hepatocytes and immune cells. The protective effects of ARE activation are primarily triggered through Nrf2 (NF-E2-related factor) binding to and activating AREs. It is known that Nrf2 controls the production of over 250 antioxidant and detoxification proteins (Hu et al., 2006), thereby protecting tissues by increasing cellular antioxidant content and suppressing inflammatory signaling pathways. The transcription factor Nrf2 is a central link between oxidative chemicals, such as phenolic antioxidants and electrophilic compounds, and the activation of ARE. Nrf2 levels are constitutively low as a consequence of its interaction with Keap1, which targets its degradation (Zipper and Mulcahy, 2002). Electrophiles react with key cysteine residues in Keap1, releasing Nrf2 and allowing its translocation to the nucleus. Once within the nucleus, Nrf2 complexes with coactivators such as p300, and binds to the AREs to induce gene transcription of cytoprotective enzymes, resulting in the prevention of toxicity. Activation of Nrf2 protects tissues by increasing cellular antioxidant content and suppressing inflammatory signaling pathways. Identifying novel and potent Nrf2 activators by using the AREc32 cell line to detect ARE activation by small molecules will lead to the identification and development of probes to study protective pathways in multiple tissues. These specific probes are essential to study the ARE pathway, and eventually to determine whether this pathway does activate genes that could protect against a host of diseases, including cardiovascular diseases, obesity, diabetes, Alzheimer's, and Parkinson's disease. This project's aim is to identify novel and potent Nrf2 activators by using the AREc32 cell line to detect ARE activation by small molecules, which will lead to the identification and development of probes to study the ARE pathway. Compounds that were identified in the primary screen were tested in this secondary assay to assess whether a hit also activates Nrf2 transcription of the target gene GCLC. NIH Chemical Genomics Center [NCGC] NIH Molecular Libraries Probe Centers Network [MLPCN] MLPCN Grant: DK081461 Assay Submitter (PI): Curtis Klaassen, University of Kansas Medical Center
Hepac1c7 cells were seeded into 24-well plates at a density of 30,000 cells/well in 1 mL complete media per well and cultured overnight to allow attachment. Cells were treated the next day with compounds (1 uM)or positive control for 24 h. Total RNA samples were then isolated by using RNAzol B reagent (Tel-Test, Inc., Friendswood, TX) according to the manufacturer's protocol. Total RNAs were reverse-transcribed into cDNA by High Capacity cDNA Archive Kits (Applied Biosystems, Foster City, CA) and the resulting cDNA was used for real-time PCR analysis using SYBR(R) Green PCR Master Mix in a 7900HT Fast Real-Time PCR System.

Relative GCLC transcription, 369%:
O=C(Nc1cccc2ncccc12)c1ccc(Cl)cc1

Relative GCLC transcription, 461%:
COc1ccccc1NC(=O)c1cc(Cl)nc2ccccc12

Relative GCLC transcription, inactive:
O=C(Nc1ncnc2sc3c(c12)CCC3)c1ccco1 122%, CS(=O)(=O)c1nc(S(=O)(=O)c2ccc(Cl)cc2)c(N2CCOCC2)s1 148%, COC(=O)c1c(NC(=O)c2ccccc2)sc(C(N)=O)c1C 120%, COc1ccc(NC(=O)c2cc(-c3ccco3)on2)c(OC)c1 155%, COc1ccc(NC(=O)c2cc(-c3cccs3)on2)c(OC)c1 157%, Clc1ccc2c(NCc3ccccn3)ncnc2c1 181%, Cc1nc(NCc2ccco2)nc2c1C(=O)CC(C)C2 (stereo not given) 158%, O=C(Nc1ncnc2sc3c(c12)CCCCC3)c1ccco1 109% and 134%
